Source: the supplement of paper PMC12494721
Counter-ions that a name gives are not always drawn.

Legend:
Settings in all cases: incubation time: 27 h, anaerobic, 37 °C;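 for the amine columns active = adjusted P below 0.05 in both replicates with a change the same way and a mean fold change under 0.8 or over 1.25; inactive = the rest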
[1] = system: Clostridium sporogenes DSM 1664; assay: growth (OD595) fold change vs plate DMSO controls (fold change (ratio)); higher = more growth
How it was run: (§1)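 The reported measure is growth: the fold change against the median of DMSO controls on the plate. Absorbance at 595 nm from anaerobic 96-well mGAM cultures grown for 27 h at 37 °C was blank-subtracted, corrected for background with 20 µM compound solutions in water, and converted to OD with a calibration factor of 5. Fold changes above 1.5 appear as NA, and values are the mean of 2 biological replicates.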

Escherichia coli IAI1 [2] = assay: as above
How it was run: as §1

[3] = system: Klebsiella aerogenes DSM 30053; assay: as above
How it was run: as §1

[4] = system: Ruminococcus gnavus DSM 108212; assay: as above
How it was run: as §1

[5] = system: Klebsiella aerogenes DSM 30053; assay: fold change of Histamine concentration vs plate DMSO controls (fold change (ratio)); higher = more amine produced, active = hit call of the paper (significant change in both replicates, either direction)
How it was run: (§2)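 Anaerobic mGAM cultures of four gut bacterial strains were grown at 37 °C for 27 h in 80 µL wells, starting at OD 0.1 before 1:1 dilution. Compounds were at 20 µM final (sweeteners 50 µM). Whole cultures were extracted with cold acetonitrile/methanol containing 0.1% formic acid and centrifuged. Amines were quantified by LC–triple-quadrupole MS (dynamic MRM) against external calibration curves and drift-corrected within batch. Each value is the fold change versus plate DMSO controls, averaged over 2 biological replicates.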

[6] = system: Clostridium sporogenes DSM 1664; assay: fold change of Tryptamine concentration vs plate DMSO controls (fold change (ratio)); higher = more amine produced, active = hit call of the paper (significant change in both replicates, either direction)
How it was run: as §2

[7] = system: Ruminococcus gnavus DSM 108212; assay: as above
How it was run: as §2

Escherichia coli IAI1 [8] = assay: fold change of Putrescine concentration vs plate DMSO controls (fold change (ratio)); higher = more amine produced, active = hit call of the paper (significant change in both replicates, either direction)
How it was run: as §2

[9] = system: Klebsiella aerogenes DSM 30053; assay: as above
How it was run: as §2

Escherichia coli IAI1 [10] = assay: fold change of Cadaverine concentration vs plate DMSO controls (fold change (ratio)); higher = more amine produced, active = hit call of the paper (significant change in both replicates, either direction)
How it was run: as §2

[11] = system: Klebsiella aerogenes DSM 30053; assay: as above
How it was run: as §2

[12] = system: Ruminococcus gnavus DSM 108212; assay: fold change of 2-Phenylethylamine concentration vs plate DMSO controls (fold change (ratio)); higher = more amine produced, active = hit call of the paper (significant change in both replicates, either direction)
How it was run: as §2

SMILES | growth [1] | growth (Escherichia coli IAI1 [2]) | growth [3] | growth [4] | fold change of Histamine concentration [5] | fold change of Tryptamine concentration [6] | fold change of Tryptamine concentration [7] | fold change of Putrescine concentration (Escherichia coli IAI1 [8]) | fold change of Putrescine concentration [9] | fold change of Cadaverine concentration (Escherichia coli IAI1 [10]) | fold change of Cadaverine concentration [11] | fold change of 2-Phenylethylamine concentration [12]
CCN(CC)CCOc1ccc(C(=C(Cl)c2ccccc2)c2ccccc2)cc1 [(Z,E) Clomiphene citrate] (20 µM) | 1.06 | 1 | 1.02 | 1.01 | 0.973 (inactive) | 1.05 (inactive) | 0.655 (active) | 0.961 (inactive) | 0.981 (inactive) | 0.955 (inactive) | 1.01 (inactive) | 0.804 (inactive)
CCC(=O)O[C@@H]1CC(=O)O[C@H](C)C/C=C/C=C/[C@H](O)[C@H](C)C[C@H](CC=O)[C@H](O[C@@H]2O[C@H](C)[C@@H](O[C@H]3C[C@@](C)(O)[C@@H](OC(=O)CC)[C@H](C)O3)[C@H](N(C)C)[C@H]2O)[C@H]1OC [Midecamycin] (20 µM) | 0.00179 | 0.905 | 0.965 | 0.164 | 0.412 (active) | 0.0271 (active) | 0.143 (active) | 0.909 (inactive) | 1.06 (inactive) | 1.05 (inactive) | 1.05 (inactive) | 0.141 (active)
CC(=O)N[C@@H](CCC(N)=O)C(=O)O [Acetyl-L-glutamine] (20 µM) | 1.04 | 0.982 | 0.977 | 1.12 | 1.03 (inactive) | 0.997 (inactive) | 1.02 (inactive) | 0.98 (inactive) | 1 (inactive) | 0.977 (inactive) | 0.99 (inactive) | 1.05 (inactive)
CC(=O)O[C@]1(C(C)=O)CC[C@H]2[C@@H]3C=C(Cl)C4=CC(=O)[C@@H]5C[C@@H]5[C@]4(C)[C@H]3CC[C@@]21C [Cyproterone acetate] (20 µM) | 1.17 | 0.908 | 0.894 | 0.639 | 0.982 (inactive) | 0.986 (inactive) | 0.938 (inactive) | 1.02 (inactive) | 1 (inactive) | 0.999 (inactive) | 0.996 (inactive) | 0.927 (inactive)
CCN(CC)CCNc1ccc(CO)c2sc3ccccc3c(=O)c12 [Hycanthone] (20 µM) | 1.05 | 1.03 | 1.03 | 0.939 | 0.979 (inactive) | 0.791 (active) | 0.917 (inactive) | 1.01 (inactive) | 0.993 (inactive) | 0.967 (inactive) | 1.01 (inactive) | 0.917 (inactive)
OCCN1CCN(CC/C=C2/c3ccccc3Sc3ccc(Cl)cc32)CC1 [Zuclopenthixol dihydrochloride] (20 µM) | 0.904 | 1.25 | 1.01 | 0.937 | 1.03 (inactive) | 0.993 (inactive) | 0.919 (inactive) | 1.31 (inactive) | 0.994 (inactive) | 1.09 (inactive) | 0.992 (inactive) | 0.947 (inactive)
CCCCCCCCCCCCCCCCCCCCCC(=O)Nc1ccn([C@@H]2O[C@H](CO)[C@@H](O)[C@@H]2O)c(=O)n1 [Enocitabine] (20 µM) | 0.978 | 0.973 | 0.98 | 0.975 | 1.03 (inactive) | 0.984 (inactive) | 0.913 (inactive) | 1.01 (inactive) | 1.01 (inactive) | 1.01 (inactive) | 1.02 (inactive) | 0.866 (inactive)
OC[C@H]1OC(O)[C@H](O)[C@H](O)[C@@H]1O (stereo partly drawn) [D-allose] (50 µM) | 1.08 | 0.999 | 0.98 | 1.07 | 0.99 (inactive) | 1.02 (inactive) | 0.896 (inactive) | 1 (inactive) | 1.01 (inactive) | 1.07 (inactive) | 0.993 (inactive) | 0.886 (inactive)
CC(=O)Oc1cc(C(C)C)c(OCCN(C)C)cc1C [Moxisylyte hydrochoride] (20 µM) | 1.11 | 1.04 | 1.03 | 1.22 | 0.989 (inactive) | 0.957 (inactive) | 1.04 (inactive) | 0.997 (inactive) | 1.03 (inactive) | 0.986 (inactive) | 1 (inactive) | 0.982 (inactive)
C=CC(N)CCC(=O)O (centres undefined) [Vigabatrin hydrochloride] (20 µM) | 1.11 | 1.06 | 1.17 | 0.977 | 0.856 (inactive) | 0.993 (inactive) | 1.02 (inactive) | 1.02 (inactive) | 1.01 (inactive) | 0.978 (inactive) | 1.03 (inactive) | 1 (inactive)
O=C(O)c1ccccc1C(=O)Nc1ccc(S(=O)(=O)Nc2nccs2)cc1 [Phthalylsulfathiazole] (20 µM) | 0.901 | 0.981 | 0.96 | 1.09 | 1 (inactive) | 1.1 (inactive) | 0.948 (inactive) | 1.03 (inactive) | 1.01 (inactive) | 1.04 (inactive) | 0.987 (inactive) | 0.919 (inactive)
O=C1c2ccccc2S(=O)(=O)N1CCCCN1CCN(c2ncccn2)CC1 [Ipsapirone] (20 µM) | 1 | 0.977 | 0.973 | 0.939 | 0.94 (inactive) | 1.04 (inactive) | 0.997 (inactive) | 0.992 (inactive) | 0.997 (inactive) | 1.02 (inactive) | 1 (inactive) | 1.01 (inactive)
CC(=O)O[C@]1(C(C)=O)CC[C@H]2[C@@H]3C=C(C)C4=CC(=O)CC[C@@H]4[C@H]3CC[C@@]21C [Nomegestrol acetate] (20 µM) | 1.01 | 1.05 | 1.05 | 1.25 | 0.943 (inactive) | 1.01 (inactive) | 1.03 (inactive) | 1.03 (inactive) | 1 (inactive) | 0.946 (inactive) | 1.03 (inactive) | 1.02 (inactive)
CC(C)(C)NC(=O)[C@@H]1CN(Cc2cccnc2)CCN1C[C@@H](O)C[C@@H](Cc1ccccc1)C(=O)N[C@H]1c2ccccc2C[C@H]1O [Indinavir sulfate] (20 µM) | 1.29 | 1.01 | 1.04 | 0.985 | 0.966 (inactive) | 1.04 (inactive) | 1.05 (inactive) | 1.02 (inactive) | 1.03 (inactive) | 1.05 (inactive) | 1 (inactive) | 1.02 (inactive)
CN1CCC(=C2c3ccccc3CCc3cccnc32)CC1 [Azatadine maleate] (20 µM) | 0.968 | 0.983 | 0.994 | 0.99 | 1.05 (inactive) | 1.14 (inactive) | 1.01 (inactive) | 1.34 (inactive) | 1.01 (inactive) | 0.966 (inactive) | 1 (inactive) | 1.03 (inactive)
NC12CC3CC(CC(C3)C1)C2 [Adamantamine fumarate] (20 µM) | 0.99 | 1.02 | 0.991 | 0.942 | 0.988 (inactive) | 0.971 (inactive) | 1.09 (inactive) | 0.924 (inactive) | 0.993 (inactive) | 1.03 (inactive) | 1.09 (inactive) | 1.23 (inactive)
CC(N)(Cc1ccc(O)c(O)c1)C(=O)O (centres undefined) [(L) Methyldopa] (20 µM) | 0.936 | 0.99 | 1 | 0.89 | 1.06 (inactive) | 1 (inactive) | 1.11 (inactive) | 0.882 (inactive) | 1.06 (inactive) | 0.965 (inactive) | 1.07 (inactive) | 1.26 (active)
CN(c1nccc(=O)[nH]1)C1CCN(c2nc3ccccc3n2Cc2ccc(F)cc2)CC1 [Mizolastine] (20 µM) | 1.22 | 1.02 | 1.04 | 1.24 | 1.03 (inactive) | 0.967 (inactive) | 0.973 (inactive) | 0.986 (inactive) | 0.991 (inactive) | 0.977 (inactive) | 0.982 (inactive) | 0.967 (inactive)
Cc1cc(C)nc(NS(=O)(=O)c2ccc(N)cc2)n1 [Sulfamethazine sodium salt] (20 µM) | 1.01 | 0.957 | 0.984 | 0.999 | 1.06 (inactive) | 1.06 (inactive) | 1.04 (inactive) | 0.93 (inactive) | 1.03 (inactive) | 0.986 (inactive) | 0.995 (inactive) | 1.07 (inactive)
Cc1ccnc(NS(=O)(=O)c2ccc(N)cc2)n1 [Sulfamerazine] (20 µM) | 0.951 | 1.06 | 1.07 | 1.06 | 0.995 (inactive) | 0.975 (inactive) | 0.995 (inactive) | 1 (inactive) | 0.999 (inactive) | 1.01 (inactive) | 1.02 (inactive) | 0.97 (inactive)
Nc1nc(=O)c2c([nH]1)NC[C@@H](CNc1ccc(C(=O)N[C@@H](CCC(=O)O)C(=O)O)cc1)N2C=O [Folinic acid calcium salt] (20 µM) | 0.975 | 0.979 | 0.993 | 0.963 | 0.976 (inactive) | 1.02 (inactive) | 0.944 (inactive) | 1.05 (inactive) | 0.998 (inactive) | 0.962 (inactive) | 0.999 (inactive) | 0.882 (inactive)
COCCOC(=O)C1=C(C)NC(C)=C(C(=O)OC/C=C/c2ccccc2)C1c1cccc([N+](=O)[O-])c1 (centres undefined) [Cilnidipine] (20 µM) | 1.19 | 0.996 | 1.16 | 0.973 | 0.989 (inactive) | 0.918 (inactive) | 0.945 (inactive) | 1 (inactive) | 1.01 (inactive) | 0.982 (inactive) | 1.03 (inactive) | 0.905 (inactive)
